Measured values from the supplement of paper PMC11732987, “Enantioselective OTUD7B fragment discovery through chemoproteomics screening and high-throughput optimisation” (Communications Chemistry, 2025).

Experiments:
Test in all cases: log2 ratio of Biotin-Ahx-Ub-VS probe labelling (fragment/DMSO); higher = less target engagement (more negative = stronger competition), active = hit call of the paper (q ≤ 0.05, log2 ratio ≤ -1)
Conditions in all cases: compound concentration: 200 uM; treatment time: 3 h
OTUD6B = molecular target: T1, OTUD6B (UniProt Q8N6M0)
T1 sequence (whole entry): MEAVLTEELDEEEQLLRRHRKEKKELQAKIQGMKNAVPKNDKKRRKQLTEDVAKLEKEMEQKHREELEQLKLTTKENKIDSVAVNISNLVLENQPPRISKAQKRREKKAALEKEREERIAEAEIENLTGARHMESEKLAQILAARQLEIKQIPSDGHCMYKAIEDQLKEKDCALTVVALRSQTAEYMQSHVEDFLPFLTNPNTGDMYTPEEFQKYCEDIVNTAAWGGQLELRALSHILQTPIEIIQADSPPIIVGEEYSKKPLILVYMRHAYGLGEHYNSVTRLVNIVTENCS
Summary of the method: (§1)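 HEK293T lysate (495 µg per sample, in Tris/CHAPS/IGEPAL buffer with protease inhibitors) was treated in triplicate with fragment at 200 µM or with DMSO for 3 h. It was then treated with Biotin-Ahx-Ub-VS (0.5 µM final) for 1 h. Labelled DUBs were NeutrAvidin-enriched, digested with LysC and trypsin, and run by diaPASEF LC-MS/MS. Spectronaut label-free quantities were global-median-normalised. Values are average log2 ratios fragment/DMSO by unpaired t-test, using proteins with ≥2 unique peptides.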

OTUD7B = molecular target: T2, OTUD7B (UniProt Q6GQQ9)
T2 sequence (whole entry): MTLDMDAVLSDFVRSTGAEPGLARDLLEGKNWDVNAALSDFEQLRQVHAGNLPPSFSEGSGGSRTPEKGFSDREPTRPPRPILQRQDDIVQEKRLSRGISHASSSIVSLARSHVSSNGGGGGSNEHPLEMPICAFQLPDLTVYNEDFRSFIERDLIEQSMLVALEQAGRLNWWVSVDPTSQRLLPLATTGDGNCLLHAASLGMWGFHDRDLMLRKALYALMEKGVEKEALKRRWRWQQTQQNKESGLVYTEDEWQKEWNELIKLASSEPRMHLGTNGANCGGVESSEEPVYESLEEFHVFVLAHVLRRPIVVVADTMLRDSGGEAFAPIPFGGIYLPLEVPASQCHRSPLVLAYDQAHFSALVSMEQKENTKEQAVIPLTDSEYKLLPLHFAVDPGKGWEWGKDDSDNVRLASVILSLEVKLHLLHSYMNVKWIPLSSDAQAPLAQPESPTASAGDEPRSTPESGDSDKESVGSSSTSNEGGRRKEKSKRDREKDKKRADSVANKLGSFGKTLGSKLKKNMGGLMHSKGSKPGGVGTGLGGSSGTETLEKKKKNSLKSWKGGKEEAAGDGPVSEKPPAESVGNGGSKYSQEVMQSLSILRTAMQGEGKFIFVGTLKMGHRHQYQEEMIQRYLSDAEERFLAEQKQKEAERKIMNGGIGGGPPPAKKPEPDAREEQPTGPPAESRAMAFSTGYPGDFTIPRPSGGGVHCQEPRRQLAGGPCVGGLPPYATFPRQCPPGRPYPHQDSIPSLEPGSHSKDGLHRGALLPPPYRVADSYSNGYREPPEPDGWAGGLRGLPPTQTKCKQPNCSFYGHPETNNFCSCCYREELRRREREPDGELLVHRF
Summary of the method: as §1

PRPF8 = PRPF8 (UniProt Q6P2Q9)
Summary of the method: as §1

PSMD7 = molecular target: T3, PSMD7 (UniProt P51665)
T3 sequence (whole entry): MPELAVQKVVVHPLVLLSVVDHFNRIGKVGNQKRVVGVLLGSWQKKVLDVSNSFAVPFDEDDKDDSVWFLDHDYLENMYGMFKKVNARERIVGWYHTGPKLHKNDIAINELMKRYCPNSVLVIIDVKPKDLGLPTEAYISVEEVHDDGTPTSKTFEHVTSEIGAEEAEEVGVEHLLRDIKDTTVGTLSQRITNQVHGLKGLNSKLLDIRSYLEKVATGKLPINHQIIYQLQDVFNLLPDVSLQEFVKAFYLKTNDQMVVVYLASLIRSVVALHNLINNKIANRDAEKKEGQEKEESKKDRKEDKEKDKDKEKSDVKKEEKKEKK
Summary of the method: as §1

UCHL1 = UCHL1 (UniProt P09936)
Summary of the method: as §1

UCHL3 = molecular target: T4, UCHL3 (UniProt P15374)
T4 sequence (whole entry): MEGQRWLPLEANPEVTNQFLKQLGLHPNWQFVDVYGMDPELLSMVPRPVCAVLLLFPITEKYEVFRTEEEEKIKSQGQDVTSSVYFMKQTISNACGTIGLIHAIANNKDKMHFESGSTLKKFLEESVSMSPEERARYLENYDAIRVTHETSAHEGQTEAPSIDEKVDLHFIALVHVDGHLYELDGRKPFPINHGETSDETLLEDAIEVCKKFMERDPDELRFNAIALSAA
Summary of the method: as §1

UCHL5 = molecular target: T5, UCHL5 (UniProt Q9Y5K5)
T5 sequence (whole entry): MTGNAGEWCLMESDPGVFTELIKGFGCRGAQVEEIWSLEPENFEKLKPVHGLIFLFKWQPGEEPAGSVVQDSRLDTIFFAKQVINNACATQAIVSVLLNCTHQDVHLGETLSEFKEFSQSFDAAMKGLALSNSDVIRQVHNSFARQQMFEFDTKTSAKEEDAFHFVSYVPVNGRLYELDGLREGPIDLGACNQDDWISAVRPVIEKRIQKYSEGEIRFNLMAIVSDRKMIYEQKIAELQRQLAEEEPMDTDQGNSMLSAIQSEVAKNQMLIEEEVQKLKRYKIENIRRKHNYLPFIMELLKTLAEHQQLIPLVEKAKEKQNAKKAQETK
Summary of the method: as §1

USP10 = USP10 (UniProt Q14694)
Summary of the method: as §1

USP15 = molecular target: T6, USP15 (UniProt Q9Y4E8)
T6 sequence (whole entry): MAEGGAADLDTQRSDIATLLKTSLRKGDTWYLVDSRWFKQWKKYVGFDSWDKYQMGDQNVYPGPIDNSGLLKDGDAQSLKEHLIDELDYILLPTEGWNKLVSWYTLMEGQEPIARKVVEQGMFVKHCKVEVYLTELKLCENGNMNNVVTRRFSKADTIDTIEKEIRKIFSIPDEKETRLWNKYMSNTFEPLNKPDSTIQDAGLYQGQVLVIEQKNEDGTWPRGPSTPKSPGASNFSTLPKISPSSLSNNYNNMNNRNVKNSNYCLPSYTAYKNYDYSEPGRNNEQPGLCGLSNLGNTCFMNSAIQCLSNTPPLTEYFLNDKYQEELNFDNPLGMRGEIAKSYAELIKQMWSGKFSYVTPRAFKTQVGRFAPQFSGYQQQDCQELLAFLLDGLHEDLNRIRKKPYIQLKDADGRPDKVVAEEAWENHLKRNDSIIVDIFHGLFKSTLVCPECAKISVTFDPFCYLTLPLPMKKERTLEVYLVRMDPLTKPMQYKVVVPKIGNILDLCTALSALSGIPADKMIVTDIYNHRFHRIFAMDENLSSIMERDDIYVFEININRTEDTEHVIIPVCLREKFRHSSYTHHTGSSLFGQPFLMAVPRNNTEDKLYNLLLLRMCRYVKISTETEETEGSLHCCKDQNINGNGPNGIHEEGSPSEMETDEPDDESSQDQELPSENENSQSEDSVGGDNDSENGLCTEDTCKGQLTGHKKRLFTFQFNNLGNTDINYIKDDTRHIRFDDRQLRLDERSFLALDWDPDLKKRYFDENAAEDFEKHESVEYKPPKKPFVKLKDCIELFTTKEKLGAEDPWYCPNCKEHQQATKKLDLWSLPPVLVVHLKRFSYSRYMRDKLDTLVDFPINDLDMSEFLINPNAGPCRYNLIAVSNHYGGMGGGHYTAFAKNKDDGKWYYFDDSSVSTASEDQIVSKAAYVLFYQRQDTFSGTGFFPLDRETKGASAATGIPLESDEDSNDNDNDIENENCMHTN
Summary of the method: as §1

USP16 = USP16 (UniProt Q9Y5T5)
Summary of the method: as §1

Measured: log2 ratio of Biotin-Ahx-Ub-VS probe labelling

Sequence of USP16 (Q9Y5T5 whole entry, looked up): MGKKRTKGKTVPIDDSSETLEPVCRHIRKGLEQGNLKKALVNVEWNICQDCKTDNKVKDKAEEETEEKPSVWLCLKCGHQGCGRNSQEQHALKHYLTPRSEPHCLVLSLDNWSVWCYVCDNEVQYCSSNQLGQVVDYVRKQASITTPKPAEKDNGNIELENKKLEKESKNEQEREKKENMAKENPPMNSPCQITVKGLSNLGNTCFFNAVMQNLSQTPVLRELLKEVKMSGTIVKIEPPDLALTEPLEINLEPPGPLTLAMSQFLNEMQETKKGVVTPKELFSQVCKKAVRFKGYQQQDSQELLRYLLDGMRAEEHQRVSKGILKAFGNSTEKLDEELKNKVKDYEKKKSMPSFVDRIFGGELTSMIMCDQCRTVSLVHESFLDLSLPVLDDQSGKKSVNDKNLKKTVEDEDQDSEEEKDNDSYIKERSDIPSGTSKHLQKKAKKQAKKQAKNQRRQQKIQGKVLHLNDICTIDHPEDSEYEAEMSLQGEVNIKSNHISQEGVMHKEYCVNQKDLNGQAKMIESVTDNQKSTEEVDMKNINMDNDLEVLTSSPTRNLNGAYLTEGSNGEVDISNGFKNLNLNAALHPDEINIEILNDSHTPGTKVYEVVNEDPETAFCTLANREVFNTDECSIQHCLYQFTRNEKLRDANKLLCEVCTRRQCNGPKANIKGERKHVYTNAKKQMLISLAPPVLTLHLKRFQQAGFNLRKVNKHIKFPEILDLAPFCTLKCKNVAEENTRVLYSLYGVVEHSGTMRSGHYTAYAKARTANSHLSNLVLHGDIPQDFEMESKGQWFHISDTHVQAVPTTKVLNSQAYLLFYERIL
Sequence of USP10 (Q14694 whole entry): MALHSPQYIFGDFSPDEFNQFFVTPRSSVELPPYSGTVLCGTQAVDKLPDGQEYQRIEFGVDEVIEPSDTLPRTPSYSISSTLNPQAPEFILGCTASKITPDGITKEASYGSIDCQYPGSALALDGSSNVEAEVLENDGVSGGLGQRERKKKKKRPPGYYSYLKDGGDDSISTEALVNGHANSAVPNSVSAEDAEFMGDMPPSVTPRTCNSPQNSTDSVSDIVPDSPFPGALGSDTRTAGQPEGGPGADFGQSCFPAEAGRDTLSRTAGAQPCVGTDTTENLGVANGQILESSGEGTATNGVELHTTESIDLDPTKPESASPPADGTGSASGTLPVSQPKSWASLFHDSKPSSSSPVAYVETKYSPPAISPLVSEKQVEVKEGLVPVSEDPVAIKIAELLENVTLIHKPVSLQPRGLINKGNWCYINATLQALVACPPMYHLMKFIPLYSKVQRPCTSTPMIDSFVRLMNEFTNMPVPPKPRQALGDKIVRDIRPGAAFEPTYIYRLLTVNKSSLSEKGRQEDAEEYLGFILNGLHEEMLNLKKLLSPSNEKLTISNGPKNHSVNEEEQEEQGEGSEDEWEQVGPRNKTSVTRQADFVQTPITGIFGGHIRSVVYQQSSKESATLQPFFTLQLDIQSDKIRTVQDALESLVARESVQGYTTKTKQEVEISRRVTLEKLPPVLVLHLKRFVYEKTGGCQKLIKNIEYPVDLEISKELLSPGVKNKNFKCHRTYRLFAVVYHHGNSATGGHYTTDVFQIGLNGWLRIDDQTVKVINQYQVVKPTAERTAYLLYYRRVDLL
Sequence of UCHL1 (P09936 whole entry, looked up): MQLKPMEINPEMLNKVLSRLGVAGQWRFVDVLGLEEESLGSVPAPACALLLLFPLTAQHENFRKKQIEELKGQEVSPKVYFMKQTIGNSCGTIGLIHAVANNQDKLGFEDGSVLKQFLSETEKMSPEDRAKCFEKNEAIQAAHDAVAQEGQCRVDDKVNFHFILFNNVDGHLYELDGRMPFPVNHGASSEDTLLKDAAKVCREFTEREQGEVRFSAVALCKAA

O=C(CCl)Nc1ccccc1C(F)(F)F
inactive: OTUD6B -0.447 | OTUD7B -0.668 | PRPF8 0.155 | PSMD7 -0.0779 | UCHL1 -0.977 | UCHL3 0.2 | UCHL5 -0.341 | USP10 -0.0659 | USP15 -0.122 | USP16 -0.0895
